The sequences below were run against GST-WRKY1(266-371) (Arabidopsis thaliana, UniProt Q9SI37 266-371) (assay: universal protein binding microarray (PBM); transcription factors of Arabidopsis thaliana; high values mean tight binding). Settings: protein: recombinant; tags: GST; dsDNA, one strand shown.
In short: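 Cells were induced to make GST-tagged NAC-domain, full-length or DNA-binding-domain proteins, and zinc acetate was added for zinc-finger proteins. These proteins were purified on glutathione–Sepharose 4B, quantified by A280 or anti-GST western blot, and applied in duplicate at 200 to 500 nM final to custom all-10-mer Agilent 4 × 180K arrays that primer extension had made double-stranded. Binding is given as the normalised enrichment score (E-score) for scored gapped and ungapped 8-mers.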

Chain of GST-WRKY1(266-371) (Q9SI37 266-371): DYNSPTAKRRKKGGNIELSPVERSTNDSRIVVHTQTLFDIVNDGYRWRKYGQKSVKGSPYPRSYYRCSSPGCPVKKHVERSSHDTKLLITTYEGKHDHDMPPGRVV

Sequence | binding signal [E-score]
GCTTGACC | 0.482
GGCTGACC | 0.431
ATGACCGA | 0.405
CGGGTCAA | 0.487
CTGACCAA | 0.427
CCAGGTCA | 0.408
AGTCGGTC | 0.403
CCATTGAC | 0.473
GCTGGTCA | 0.452
CCGAGTCA | 0.409
TGACCCAA | 0.419
ATGGTCAG | 0.421
CGGTCGTC | 0.41
AGAGGTCA | 0.425
CTAGGTCA | 0.428
TGACCTCA | 0.41
ATGACCGG | 0.407
AAGACCGG | 0.428
AGTCAGCA | 0.432
AGGTCGTC | 0.416

Sequence | binding signal [E-score]
TGACCGCA | 0.429
GGAGTCAA | 0.476
GAGTCAGA | 0.419
GGTCAGAA | 0.444
CGATTGAC | 0.443
CAGGGTCA | 0.403
GAGTCAGC | 0.418
CCGCTGAC | 0.414
AACGGTCA | 0.435
CTGACCTA | 0.413
AGTGGTCA | 0.436
CGACGACC | 0.439
AGTCAGCC | 0.415
GCCGTCAA | 0.402
CGGTTGAC | 0.475
ACGACCAG | 0.403
CTGACCGA | 0.439
GCGGGTCA | 0.421
GGTCGTCA | 0.41
